ELG1 repair inh = inhibitors of ELG1-dependent DNA repair in HEK293T cells. HEK293T ELG1-luciferase reporter, luminescence, 16 h; DNA damage induced by 5-fluorouridine. Potency, µM (highest dose often 46.1 µM), inactives show at the highest dose activity change, negative = inhibition, hits mostly inhibitors. actives 2.3% (n = 330,000); also: potency is read from the fitted curve at half-maximal effect; nearly all actives have a fitted effect of over 55% in size
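HEK293T cells expressing luciferase-tagged ELG1 (2,000/well) received 5-Fluorouridine plus compound or DMSO for 16 hr at 37 °C. Luciferase was read by ONE-Glo luminescence after 30 min at room temperature.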
HT1080-NT tox = kills 2HG-producing HT-1080-NT fibrosarcoma cells. actives 1.6% (n = 360,000). HT-1080-NT fibrosarcoma viability, CellTiter-Glo ATP luminescence, 48 h. Potency, µM (titrated, usually from 46.1 µM), for inactives: at the highest dose activity, negative = less viability, hits mostly cytotoxic;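 also: NT is the 2HG producing partner of a matched IDH1 knockdown line; potency is read from the fitted curve at half-maximal effect; 0% = DMSO-treated cells and -100% = media-only wells without cells; nearly all actives have a fitted effect of over 55% in size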
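Read-out is CellTiter-Glo luminescence after 10 minutes at room temperature, following 48 hours' compound treatment of HT-1080-NT cells (750 cells/well, RPMI, 5% FBS, 37 degrees C).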
TDP1 cell CPT = DT40-hTDP1 cell growth loss with CPT | chicken DT40 Tdp1-/-;hTDP1 cells + 20 nM CPT, ATP luminescence, 48 h | Potency, µM (series often up to 46.2 µM), without a hit: at the highest dose activity change, negative = growth inhibition, usual class: inhibitors | actives 12% (n = 420,000) | AID 686979; also: potency is read from the fitted curve at half-maximal effect; nearly all actives have a fitted effect of over 55% in size
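Chicken DT40 Tdp1-/- cells stably complemented with human TDP1 were seeded at 400 cells/well in medium containing 20 nM camptothecin, exposed to pin-transferred compounds, and grown at 37 °C for at least 48 hr. Viability was read as ATP luminescence.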
IL-1B inflam inh = inflammasome signaling inhibition, IL-1 beta readout; THP-1 LPS/ATP IL-1B secretion, AlphaLISA, 16 h; stronger effect = lower value; activity change, % at 57.5 µM; actives 4.7% (n = 360,000); in the data active = activity change below about -50%; inconclusive = mostly about -30% to -49%
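THP-1 cells pretreated 1 hr with compounds (up to 57.5 uM final), then stimulated with LPS (250 ng/mL final) plus ATP (1.25 mM final); secreted IL-1B measured by AlphaLISA after 16 hr, decreased signal indicating inhibition.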
TDP1 cell noCPT = qHTS for Inhibitors of human tyrosyl-DNA phosphodiesterase 1 (TDP1): qHTS in cells in absence of CPT; Potency, µM (titrated, usually from 46.2 µM), without a hit: at the top dose activity change, negative = growth inhibition, usual class: inhibitors; actives 15% (n = 420,000); DT40 Tdp1-/- hTDP1 cells, no CPT, ATP luminescence, 48 h; AID 686978, 2013; also: potency is read from the fitted curve at half-maximal effect; nearly all actives have a fitted effect of over 55% in size
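Growth of hTDP1-complemented DT40 Tdp1-knockout cells is measured by ATP luminescence after at least 48 hr compound exposure at 37 °C, with DMSO substituting for the 20 nM CPT used in the parallel screen.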
HT1080 IDH1KD tx = kills HT-1080 cells with IDH1 knockdown. Potency, µM (highest dose often 46.1 µM), inactives show top-dose activity, negative = toxicity, hits mostly cytotoxic. actives 2% (n = 360,000). HT-1080 IDH1 knockdown viability, ATP luminescence, 48 h;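 also: potency is read from the fitted curve at half-maximal effect; 0% = DMSO wells and -100% = cell-free medium wells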
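After a 2 h attachment period, IDH1KD HT-1080 cells took pin-transferred compound for 48 h at 37 °C; ATP-based luminescence after 10 min room-temperature reagent incubation reported viability.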
Active calls of the source: *; ? = inconclusive; · = no result given; [ ] = another dose, or the depositor's remark. Only some compounds are listed: those with a hit (about 19% of all), similar ones and a draw of the others. Unless noted, calls follow the shape of the dose curve; as a rule, active = well fitted curve in the direction sought with a large enough effect; inconclusive = small, poorly fitted or top-dose-only effect, or another doubt; inactive = no such curve, though single readings can be large; an effect the other way counts as inactive or inconclusive. Unless noted, % is scaled to controls: 0 for no effect and ±100 for the full control effect.

SMILES	ELG1 repair inh	HT1080-NT tox	TDP1 cell CPT	IL-1B inflam inh	TDP1 cell noCPT	HT1080 IDH1KD tx
COC(=O)\C(C(C)=O)=C(/C=C/C=C/C=C/N(C)C)N(C)C	0.2%	10.6%	?	10.3	20.6µM*	5.6%[9.24 µM]
COc1ccc2c(c1)CCc1c(C(=O)Nc3ccc(OC)c(OC)c3)noc1-2	9.7%	15.5%	?	-17.9	?	10.8%
COc1ccc(C(=O)N2CCc3ccc(NC(=O)c4ccccn4)cc3C2)cc1F	?	-20.9%	20.6µM*	-1.4	23.1µM*	?
CNC(=O)COc1coc(CN2CCN(c3ccc(F)cc3)CC2)cc1=O	6.0%	12.8%	-2.0%	12.3	25.8%	16.4%
CC(C)CN(CCCNC(=O)CN1N=C(c2ccc(Cl)cc2)CCC1=O)CC(C)C	0.6%	1.3%	?	0.0	?	-1.1%
Cc1ccc(C(=O)Nc2nc3c(s2)CCCC3)o1	?	-23.0%	23.1µM*	-7.7	?	-19.9%
N=C1/C(=C/c2cccn2Cc2ccc(Cl)cc2)C(=O)N=C2SC=CN12	-18.7%	16.4µM*	-13.2%	9.9	?	20.6µM*
Clc1ccc(CNc2ncnc3[nH]ncc23)cc1Cl	·	?	-2.2%	-23.9	?	?
CNc1ccc2ncc(-c3ccc(OC)c(OC)c3)n2n1	·	18.4µM*	2.59µM*	-66.4*	2.06µM*	?
O=C(Nc1ccccc1F)c1ccc(COc2ccc(Cl)cc2Cl)o1	9.7%	-3.7%	0.4%	-22.2	-24.8%	-4.3%
CC(=O)N1CCC[C@@]2(CCN(Cc3nccs3)C2)C1	·	·	8.9%	·	-1.0%	·
O=C(NCc1ccccc1)c1ccc(Cn2c(=O)c3cccn3c3cccnc32)cc1	·	·	-6.4%	·	-22.6%	·
Cc1ccc(S(=O)(=O)N=N/C=C2\C=CC=CN2O)cc1	·	6.9%	-23.8%	-12.1	?	1.9%
COc1ccc(-c2onc(C)c2-c2ccc(C(=O)OC(C)C)o2)c(O)c1	23.1µM*	4.8%	20.6µM*	?	16.4µM*	3.0%
CCC(C(=O)Nc1cc(C)nn1-c1nc(C)cc(C)n1)c1ccccc1 (stereo not drawn)	-25.3%	0.2%	25.9µM*	-10.7	18.4µM*	-27.8%
O=C(NNc1ccccc1)Nc1ccccc1F	3.7%	-7.8%	?	-3.2	7.31µM*	-5.2%
COc1ccc(CCNC(=O)CSc2nc3ccccc3nc2Cc2ccc(Cl)cc2)cc1OC	·	·	-24.5%	·	-20.9%	·
COc1ccc(N/C=C(/C(C)=O)c2ccccc2)cc1	20.9%	-0.1%	-6.6%	-84.4*	-15.1%	4.3%
COc1ccc(/C=C/C(=O)NC(=S)NNC(=O)c2cccs2)cc1	?	?	6.51µM*	63.9	4.61µM*	?
O=C(/C=C\Nc1ccc(Cl)cn1)c1ccc(Br)cc1	?	10.5%	-6.4%	-19.9	-2.3%	10.0%
Cc1cc(-n2[nH]c(C)c(C)c2=O)nc(-c2ccccc2O)n1	?	-18.3%	16.4µM*	81.5	?	?
COC(=O)c1ccccc1NC(=O)CSc1n[nH]c(-c2ccco2)n1	-12.8%	-16.9%	-0.7%	3.5	0.4%	-0.7%
CC(C)c1ccc(NC(=O)[C@H]2CSCN2C(=O)[C@@H]2CCC(=O)N2)cc1	15.9%	-8.6%	?	-9.9	5.2%	1.6%
COc1ccc(N2CCN(C(=O)CCNS(=O)(=O)c3ccc(Br)s3)CC2)cc1	?	-3.1%	13µM*	-2.7	?	-2.1%[9.24 µM]
COC(=O)c1ccc2nc(-c3ccccc3)c(Cc3ccccc3OC)n2c1	·	-2.1%	18.4µM*	-10.3	16.4µM*	-8.7%
COc1ccc(-c2nc(SCC(=O)NCc3ccco3)c(-c3ccccc3)[nH]2)cc1OC	9.2µM*	4.6%	?	-18.4	?	4.0%
COc1ccc(NC(=O)N2CCN(S(C)(=O)=O)CC2)cc1OC	-1.7%	-4.7%	-4.2%	16.5	-9.2%	-1.7%
